Measured values as given in PubChem BioAssay.
Activity calls are given as the source filed them.

Assays:
[1] = test system: PRMT1 (protein arginine N-methyltransferase 1); test: small molecules binding arginine methyltransferase PRMT1 – biochemical, small-molecule microarray, 635 nm fluorescence, primary screen (AID 1088); settings: higher = more signal;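 note: binding of Prmt1 protein to compounds spotted on small-molecule microarray slides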
[2] = growth effects on S. cerevisiae YJM789 – YJM789 clinical isolate, OD600, 24 h, basal, primary screen (AID 1089); settings: higher = more signal, called active from +8 up or from −8 down;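 note: growth of clinical yeast isolate S. cerevisiae YJM 789 seeded 1000 cells per well; test concentration not given here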
[3] = S. pombe growth modifiers, basal conditions – strain 972, OD600, 24 h, no modulator, primary screen (AID 1090);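 note: basal condition with compound alone and no growth modifier present; test concentration not given here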; settings: S. pombe 972 growth, higher = more signal, called active from +8 up or from −8 down
[4] = budding yeast growth modifiers under rapamycin – strain BY4716, OD600, 96 h, primary screen (AID 1091); note: test concentration not given here; settings: S. cerevisiae BY4716 + rapamycin, higher = more signal, called active from +8 up or from −8 down
[5] = target: Torsin-1A-interacting protein 2 (Homo sapiens) (UniProt Q8NFQ8); test: small molecules binding lysate-expressed LULL1 – cell lysate, human LULL1 lysate, 635/667 nm fluorescence, primary screen (AID 1092); settings: small-molecule microarray, hLULL1 lysate binding, 635 nm fluorescence; higher = more signal;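 note: probe is lysate of COS7 cells overexpressing human LULL1; score merges per-feature 667 nm fluorescence with signal-to-noise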
[6] = optical density change of DRC41 E. coli – strain DRC41, OD650, 24 h, E. coli filamentation project, primary screen (AID 1093);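 note: MC1000 strain lacking acrAB efflux and sulA so SOS filamentation is blocked; test concentration not given here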; settings: E. coli DRC41 growth, higher = more signal, called active from +8 up or from −8 down
[7] = probe aLefty2 binding to arrayed compounds – biochemical, biotinylated probe, 635/667 nm fluorescence, primary screen (AID 1094); settings: small-molecule microarray, higher = more signal;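 note: score merges spot fluorescence near 667 nm with spot signal-to-noise ratio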
[8] = test system: Noggin (protein binding on small-molecule microarray); test: small molecules binding Noggin protein – biochemical, 635/667 nm fluorescence, primary screen (AID 1095); settings: 635 nm fluorescence, higher = more signal;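 note: score merges 667 nm feature fluorescence with signal to noise over triplicate slides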
[9] = target: Neurogenic locus notch homolog protein 3 (Homo sapiens) (UniProt Q9UM47); test: small molecules binding NOTCH3 protein – biochemical, 635/667 nm fluorescence, primary screen (AID 1096); settings: small-molecule microarray, 635 nm fluorescence, higher = more signal
[10] = probe aEGFR binding to arrayed compounds – biochemical, biotinylated probe, 635/667 nm fluorescence, primary screen (AID 1097); settings: small-molecule microarray, higher = more signal;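 note: probe is a biotinylated anti-EGFR antibody binding compounds printed on slides; score combines fluorescence near 667 nm and signal to noise of each spot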
[11] = test system: Plasmodium falciparum Sir2 (PF13_0152, Sir2A); test: Plasmodium falciparum Sir2A binding compounds – biochemical, small-molecule microarray, 635 nm fluorescence, primary screen (AID 1098); settings: fluorescence 635 nm, higher = more signal;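 note: score merges spot fluorescence intensity with its signal-to-noise ratio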
[12] = probe aDKK1 binding to arrayed compounds – biochemical, biotinylated probe, 635/667 nm fluorescence, primary screen (AID 1099); settings: small-molecule microarray, higher = more signal;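 note: score merges 667nm spot fluorescence with signal to noise across triplicate slides; reference of the scale not given here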
[13] = probe aCHRDL2 binding to arrayed compounds – biochemical, biotinylated probe, 635/667 nm fluorescence, primary screen (AID 1100); settings: small-molecule microarray, higher = more signal
[14] = change in splice reporter luminescence, either direction, cell-based, HEK293, spliceosome inhibition project, primary screen (AID 1101); settings: HEK293 splicing luciferase reporter, 24 h, higher = more signal, called active from +8 up or from −8 down;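 note: HEK293 cells carrying a splicing-competent luciferase reporter gene; test concentration not given here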
[15] = target: Fibroblast growth factor 10 (Homo sapiens) (UniProt O15520); test: compounds binding fibroblast growth factor 10 – biochemical, small-molecule microarray, 635 nm fluorescence, primary screen (AID 1102); settings: FGF10 binding, fluorescence 635 nm, higher = more signal
[16] = test system: glycogen synthase kinase-3 (GSK3A per assay name; protocol says GSK3B); test: compounds binding glycogen synthase kinase-3 – biochemical, small-molecule microarray, 635 nm fluorescence, GSK3A, primary screen (AID 1103); settings: fluorescence 635 nm, higher = more signal; note: the record names both GSK3A and GSK3B
[17] = target: Epidermal growth factor receptor (Homo sapiens) (UniProt P00533); test: compounds binding epidermal growth factor receptor – biochemical, small-molecule microarray, 635 nm fluorescence, primary screen (AID 1104); settings: EGFR binding, higher = more signal;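 note: score merges 667 nm emission intensity with spot signal to noise over triplicate slides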
[18] = target: Follistatin-related protein 3 (Homo sapiens) (UniProt O95633); test: compounds binding follistatin-related protein 3 – biochemical, small-molecule microarray, 635 nm fluorescence, primary screen (AID 1105); settings: FSTL3 binding, higher = more signal;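 note: score merges emission near 667 nm and signal to noise per printed spot across three slides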
[19] = target: Dickkopf-related protein 1 (Homo sapiens) (UniProt O94907); test: small molecules binding DKK1 protein – biochemical, small-molecule microarray, 635 nm fluorescence scan, primary screen (AID 1106); settings: higher = more signal;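 note: score merges emission near 667 nm with signal to noise over three replicate slides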
[20] = test system: Inhibin beta A chain (activin A); test: small molecules binding activin A – biochemical, small-molecule microarray, 635 nm fluorescence scan, primary screen (AID 1107); settings: INHBA, higher = more signal;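 note: mouse activin A protein probed at 4.33 µg/mL on printed slides; score merges bound-protein fluorescence near 667 nm with spot signal-to-noise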

Sequence of Neurogenic locus notch homolog protein 3 (Homo sapiens) (Q9UM47 whole entry, looked up): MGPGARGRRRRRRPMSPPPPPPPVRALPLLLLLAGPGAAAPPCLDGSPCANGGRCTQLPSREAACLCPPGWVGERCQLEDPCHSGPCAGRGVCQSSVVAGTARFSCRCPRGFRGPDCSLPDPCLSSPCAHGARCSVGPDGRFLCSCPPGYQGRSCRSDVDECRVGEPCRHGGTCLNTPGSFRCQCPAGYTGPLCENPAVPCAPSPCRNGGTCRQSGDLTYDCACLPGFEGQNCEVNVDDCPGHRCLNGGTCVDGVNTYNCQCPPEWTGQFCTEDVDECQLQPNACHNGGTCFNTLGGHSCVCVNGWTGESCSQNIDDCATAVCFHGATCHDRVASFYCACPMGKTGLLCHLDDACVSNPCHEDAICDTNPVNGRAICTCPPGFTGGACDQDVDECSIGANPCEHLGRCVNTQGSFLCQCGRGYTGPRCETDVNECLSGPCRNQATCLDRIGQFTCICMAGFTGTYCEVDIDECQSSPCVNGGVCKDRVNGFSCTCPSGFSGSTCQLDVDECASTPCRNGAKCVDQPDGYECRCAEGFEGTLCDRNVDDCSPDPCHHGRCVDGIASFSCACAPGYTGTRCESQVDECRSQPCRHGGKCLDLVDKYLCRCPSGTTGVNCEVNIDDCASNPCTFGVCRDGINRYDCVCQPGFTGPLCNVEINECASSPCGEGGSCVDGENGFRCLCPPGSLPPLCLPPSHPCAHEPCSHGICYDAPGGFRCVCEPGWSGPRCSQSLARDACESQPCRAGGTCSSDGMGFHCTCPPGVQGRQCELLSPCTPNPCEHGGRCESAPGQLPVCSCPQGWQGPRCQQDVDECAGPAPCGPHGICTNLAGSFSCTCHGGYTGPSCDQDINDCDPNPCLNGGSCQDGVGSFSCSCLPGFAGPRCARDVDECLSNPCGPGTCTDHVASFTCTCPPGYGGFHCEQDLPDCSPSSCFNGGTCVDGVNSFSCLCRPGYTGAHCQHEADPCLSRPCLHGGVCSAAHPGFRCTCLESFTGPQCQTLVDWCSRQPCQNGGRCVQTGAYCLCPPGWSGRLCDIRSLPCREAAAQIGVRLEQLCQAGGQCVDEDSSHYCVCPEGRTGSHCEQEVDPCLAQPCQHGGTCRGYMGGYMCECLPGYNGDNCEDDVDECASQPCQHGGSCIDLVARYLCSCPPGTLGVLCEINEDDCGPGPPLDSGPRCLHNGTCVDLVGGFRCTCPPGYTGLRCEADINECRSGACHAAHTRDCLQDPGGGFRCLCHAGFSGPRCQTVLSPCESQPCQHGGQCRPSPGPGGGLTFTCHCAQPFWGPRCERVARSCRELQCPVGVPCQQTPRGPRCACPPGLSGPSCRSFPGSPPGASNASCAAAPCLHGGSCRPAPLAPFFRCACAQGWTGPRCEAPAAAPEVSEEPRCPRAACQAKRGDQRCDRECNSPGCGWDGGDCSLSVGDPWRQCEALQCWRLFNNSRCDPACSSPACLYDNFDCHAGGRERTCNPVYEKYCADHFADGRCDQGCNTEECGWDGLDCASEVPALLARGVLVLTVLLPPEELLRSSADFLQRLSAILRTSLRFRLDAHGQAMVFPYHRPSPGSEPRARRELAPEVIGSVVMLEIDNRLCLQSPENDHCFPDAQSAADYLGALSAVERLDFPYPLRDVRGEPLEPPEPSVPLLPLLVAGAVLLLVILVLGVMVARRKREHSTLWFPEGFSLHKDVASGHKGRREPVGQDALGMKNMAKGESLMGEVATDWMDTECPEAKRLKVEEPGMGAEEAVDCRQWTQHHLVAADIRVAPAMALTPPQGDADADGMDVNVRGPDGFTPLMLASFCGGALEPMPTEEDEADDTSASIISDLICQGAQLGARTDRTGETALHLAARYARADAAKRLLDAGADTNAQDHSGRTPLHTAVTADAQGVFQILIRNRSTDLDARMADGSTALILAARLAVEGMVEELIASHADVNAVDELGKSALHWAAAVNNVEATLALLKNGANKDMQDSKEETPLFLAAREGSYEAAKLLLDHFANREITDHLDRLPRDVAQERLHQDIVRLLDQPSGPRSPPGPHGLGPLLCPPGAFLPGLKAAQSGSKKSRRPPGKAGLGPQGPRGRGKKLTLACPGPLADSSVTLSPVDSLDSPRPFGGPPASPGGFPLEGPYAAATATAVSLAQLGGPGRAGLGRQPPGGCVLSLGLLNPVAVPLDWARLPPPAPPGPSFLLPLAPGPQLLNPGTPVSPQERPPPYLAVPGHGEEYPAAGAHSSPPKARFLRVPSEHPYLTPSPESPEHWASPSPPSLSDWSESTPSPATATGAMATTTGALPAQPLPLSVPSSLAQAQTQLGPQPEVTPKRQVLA
Sequence of Epidermal growth factor receptor (Homo sapiens) (P00533 whole entry, looked up): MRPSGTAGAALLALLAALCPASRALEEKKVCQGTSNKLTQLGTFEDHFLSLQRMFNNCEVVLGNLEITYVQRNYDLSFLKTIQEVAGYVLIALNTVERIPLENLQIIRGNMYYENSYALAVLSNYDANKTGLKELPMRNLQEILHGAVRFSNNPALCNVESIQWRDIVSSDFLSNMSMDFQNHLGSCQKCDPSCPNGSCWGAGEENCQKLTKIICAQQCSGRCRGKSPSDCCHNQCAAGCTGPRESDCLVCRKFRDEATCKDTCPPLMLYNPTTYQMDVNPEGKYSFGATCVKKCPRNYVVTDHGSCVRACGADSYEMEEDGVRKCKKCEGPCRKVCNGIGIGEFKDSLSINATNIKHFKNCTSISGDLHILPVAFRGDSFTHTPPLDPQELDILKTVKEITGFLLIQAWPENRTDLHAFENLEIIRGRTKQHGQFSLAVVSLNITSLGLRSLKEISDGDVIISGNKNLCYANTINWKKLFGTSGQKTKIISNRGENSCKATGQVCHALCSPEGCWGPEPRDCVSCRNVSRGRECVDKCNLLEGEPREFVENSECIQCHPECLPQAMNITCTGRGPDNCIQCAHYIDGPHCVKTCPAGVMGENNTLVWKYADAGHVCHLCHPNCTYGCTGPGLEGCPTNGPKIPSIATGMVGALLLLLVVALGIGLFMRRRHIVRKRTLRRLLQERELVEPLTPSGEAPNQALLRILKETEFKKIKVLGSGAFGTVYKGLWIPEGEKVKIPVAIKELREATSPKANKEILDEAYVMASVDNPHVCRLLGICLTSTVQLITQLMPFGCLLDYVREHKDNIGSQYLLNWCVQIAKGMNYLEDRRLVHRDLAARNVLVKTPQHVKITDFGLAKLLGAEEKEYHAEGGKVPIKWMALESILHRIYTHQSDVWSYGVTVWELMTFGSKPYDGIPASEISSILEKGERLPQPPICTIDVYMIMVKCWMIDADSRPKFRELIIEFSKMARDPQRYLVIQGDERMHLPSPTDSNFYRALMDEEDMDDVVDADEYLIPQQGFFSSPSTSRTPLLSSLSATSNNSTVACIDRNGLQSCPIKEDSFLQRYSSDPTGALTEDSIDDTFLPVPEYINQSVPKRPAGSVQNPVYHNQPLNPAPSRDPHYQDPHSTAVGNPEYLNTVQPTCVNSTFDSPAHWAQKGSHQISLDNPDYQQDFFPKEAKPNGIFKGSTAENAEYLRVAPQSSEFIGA
Sequence of Follistatin-related protein 3 (Homo sapiens) (O95633 whole entry, looked up): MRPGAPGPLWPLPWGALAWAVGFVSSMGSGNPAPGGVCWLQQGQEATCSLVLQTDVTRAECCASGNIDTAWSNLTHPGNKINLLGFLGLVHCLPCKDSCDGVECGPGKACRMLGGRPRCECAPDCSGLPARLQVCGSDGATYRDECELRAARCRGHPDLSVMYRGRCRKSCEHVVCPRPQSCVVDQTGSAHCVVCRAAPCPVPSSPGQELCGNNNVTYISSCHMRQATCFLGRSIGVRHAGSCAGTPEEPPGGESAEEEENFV
Sequence of Torsin-1A-interacting protein 2 (Homo sapiens) (Q8NFQ8 whole entry, looked up): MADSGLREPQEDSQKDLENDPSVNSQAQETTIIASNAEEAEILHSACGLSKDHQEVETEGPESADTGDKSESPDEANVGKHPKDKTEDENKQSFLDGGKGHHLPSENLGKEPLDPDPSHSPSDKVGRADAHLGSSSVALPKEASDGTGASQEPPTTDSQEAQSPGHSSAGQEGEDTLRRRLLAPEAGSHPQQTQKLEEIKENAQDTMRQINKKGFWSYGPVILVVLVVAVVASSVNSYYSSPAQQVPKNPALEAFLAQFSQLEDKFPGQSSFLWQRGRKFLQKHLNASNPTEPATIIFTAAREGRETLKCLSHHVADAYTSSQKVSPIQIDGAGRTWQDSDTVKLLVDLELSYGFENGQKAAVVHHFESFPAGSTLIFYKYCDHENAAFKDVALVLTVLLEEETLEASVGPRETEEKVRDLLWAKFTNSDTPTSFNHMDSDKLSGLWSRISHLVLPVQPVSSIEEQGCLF
Sequence of Fibroblast growth factor 10 (Homo sapiens) (O15520 whole entry, looked up): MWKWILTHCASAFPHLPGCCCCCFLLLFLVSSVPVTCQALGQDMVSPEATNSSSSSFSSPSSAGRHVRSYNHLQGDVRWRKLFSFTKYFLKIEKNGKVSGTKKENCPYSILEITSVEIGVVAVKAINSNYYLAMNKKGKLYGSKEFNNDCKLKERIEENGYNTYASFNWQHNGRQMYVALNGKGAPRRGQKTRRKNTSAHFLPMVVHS
Sequence of Dickkopf-related protein 1 (Homo sapiens) (O94907 whole entry, looked up): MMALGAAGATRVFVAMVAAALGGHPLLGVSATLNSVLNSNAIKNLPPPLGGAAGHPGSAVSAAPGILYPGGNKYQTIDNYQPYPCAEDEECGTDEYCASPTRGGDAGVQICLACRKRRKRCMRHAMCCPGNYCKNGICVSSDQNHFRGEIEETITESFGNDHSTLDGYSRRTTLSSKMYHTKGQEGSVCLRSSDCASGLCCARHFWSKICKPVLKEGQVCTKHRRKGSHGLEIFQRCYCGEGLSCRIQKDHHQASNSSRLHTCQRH

Structure (SMILES)	composite z-score [1]	z-score [2]	z-score [3]	z-score [4]	composite z-score [5]	z-score [6]	composite z-score [7]	composite z-score [8]	composite z-score [9]	composite z-score [10]	composite z-score [11]	composite z-score [12]	composite z-score [13]	z-score [14]	composite z-score [15]	composite z-score [16]	composite z-score [17]	composite z-score [18]	composite z-score [19]	composite z-score [20]
C=CC[C@]1(C(=O)N(C)C)COC(c2ccc(OCCCO)cc2)=N1	1.36	0.0794 (inactive)	-2.04 (inactive)	-0.95 (inactive)	2.75	-1.46 (inactive)	0.804	-0.39	-0.338	0.367	1.6	0.98	1.26	-0.858 (inactive)	0.772	0.248	-0.737	-0.438	-0.0393	0.465
[N-]=[N+]=NCc1ccccc1[C@H]1OC(c2ccc(OCCCO)cc2)=N[C@@]1(Cc1ccccc1)C(=O)N1CCOCC1	1.46	-2.07 (inactive)	-0.21 (inactive)	-0.0315 (inactive)	3.51	-0.522 (inactive)	0.254	0.316	1.08	0.266	1.25	0.721	0.884	-0.991 (inactive)	1.37	1.33	0.0968	0.808	-0.0244	-0.303
COc1ccc(C#Cc2ccc3c(c2)[C@]2(C(=O)N3)[C@H](C(=O)Nc3nc4ccccc4s3)[C@H]3C(=O)O[C@H](c4ccccc4)[C@H](c4ccccc4)N3[C@@H]2c2ccc(OCCO)cc2)cc1	1.55	3.16 (inactive)	2.06 (inactive)	1.64 (inactive)	2.7	0.361 (inactive)	-0.0412	0.994	1.1	0.123	0.937	0.72	0.766	-0.126 (inactive)	1.17	1.3	0.209	1.13	0.629	-0.37
O=C1OCCC=C[C@H]2OC34C=CCN(CCN5CCOCC5)C(=O)[C@H]3N(CCCO)C(=O)[C@@H]4C12 (stereo not given in full)	0.0132	-0.728 (inactive)	-1.14 (inactive)	0.229 (inactive)	2.98	0.922 (inactive)	-0.257	-0.293	0.329	-0.166	1.41	-0.242	0.119	-1.12 (inactive)	-0.272	-0.869	-0.938	-0.549	-0.0385	0.564
COCCCNC(=O)[C@@H]1c2ccccc2C(=O)N(Cc2cc(C(F)(F)F)cc(C(F)(F)F)c2)[C@H]1c1ccc(CO)cc1	-0.217	0.109 (inactive)	0.144 (inactive)	-0.405 (inactive)	0.928	0.329 (inactive)	-0.164	-0.441	-0.305	0.45	-1.09	1.15	0.291	-0.475 (inactive)	-0.0413	0.0135	-0.301	0.142	0.346	0.92
COCCOC(=O)N1C(=O)[C@@]2(c3cc(C#CCCO)ccc31)[C@H](C(=O)N1CCc3cc(OC)c(OC)cc3C1)[C@H]1C(=O)O[C@H](c3ccccc3)[C@H](c3ccccc3)N1[C@@H]2c1ccccc1OCCO	1.55	2.65 (inactive)	1.65 (inactive)	3.88 (inactive)	2.81	0.156 (inactive)	-0.0159	1.81	1.1	-0.0564	1.64	-0.232	0.0036	-0.961 (inactive)	1.42	1.29	0.861	1.32	0.35	0.748
COc1ccc(CCNC(=O)[C@@]2(Sc3ccc(C)cc3)CC(=O)N(Cc3cc(C(F)(F)F)cc(C(F)(F)F)c3)[C@@H]2c2ccc(CO)cc2)cc1	-0.772	-1.11 (inactive)	-0.912 (inactive)	-0.683 (inactive)	0.92	-0.466 (inactive)	0.344	-1.69	-1.26	-0.213	0.629	0.18	1.14	0.257 (inactive)	-1.59	-0.655	-1.81	-0.927	-1.88	-0.497
COc1ccc(NN2C(C(O)c3ccc(OC)cc3)C=CC3C(=O)N(C4CCCCC4)C(=O)C32)cc1 (stereo not given)	1.43	-0.0924 (inactive)	1.01 (inactive)	0.365 (inactive)	2.12	0.0447 (inactive)	0.103	0.157	1.08	0.21	0.797	0.702	0.501	-0.316 (inactive)	0.608	1.14	0.556	1.04	-0.101	1.2
COc1cc2c(cc1O)C(c1ccc(CN3CCCC3)cc1)N(Cc1ccc([N+](=O)[O-])o1)CC2 (stereo not given)	-0.246	-0.686 (inactive)	-2.48 (inactive)	-0.604 (inactive)	1.65	0.098 (inactive)	-0.299	-0.408	0.577	-0.227	1.23	-0.276	-0.0934	0.982 (inactive)	0.116	-0.903	-0.0173	0.0429	-0.299	-0.289
CC(C)c1ccc(NN2C(C(O)C(C)C)C=CC3C(=O)N(c4ccccc4)C(=O)C32)cc1 (stereo not given)	1.56	1.39 (inactive)	0.313 (inactive)	1.39 (inactive)	3.53	-0.613 (inactive)	0.633	0.284	1.04	0.516	1.06	1.26	1.14	0.437 (inactive)	0.651	1.31	0.389	0.926	-0.103	0.496
CC1CC/C=C\[C@H]2OC34C=CCN(c5ccc(Cl)cc5)C(=O)[C@H]3N(CCCO)C(=O)[C@]4(C)C2C(=O)O1 (stereo not given in full)	-1.33	0.0887 (inactive)	-0.117 (inactive)	1.13 (inactive)	-0.265	-0.643 (inactive)	-0.154	-0.774	-0.105	-0.151	0.312	-0.0782	0.717	0.453 (inactive)	-1.32	-1.28	-1.1	-0.949	-1.42	0.596
COCCOC(=O)N1C(=O)[C@@]2(c3cc(C#CCC(C(=O)OC)C(=O)OC)ccc31)[C@H](C(=O)N1CCCCCCC1)[C@H]1C(=O)O[C@H](c3ccccc3)[C@H](c3ccccc3)N1[C@@H]2c1ccccc1OCCO	1.56	0.917 (inactive)	-1.08 (inactive)	3.51 (inactive)	2.88	0.858 (inactive)	1.82	1.82	1.14	1.06	1.61	2.62	1.59	-0.815 (inactive)	0.547	1.32	0.893	1.67	0.987	1.96
O=C1O[C@@H](c2ccccc2)[C@@H](c2ccccc2)N2[C@@H](c3ccc(OCCO)cc3)[C@]3(C(=O)Nc4ccc(C#CCCO)cc43)[C@@H](C(=O)Nc3nc4ccccc4s3)[C@H]12	1.5	1.32 (inactive)	0.415 (inactive)	1.72 (inactive)	3.06	2.55 (inactive)	-0.0826	0.677	1.06	-0.0531	1.08	0.49	0.683	-0.288 (inactive)	0.975	1.29	0.367	1.08	0.0321	0.655
C=CCC(OC(C)=O)[C@@H]1[C@@H](N(Cc2ccc(-c3cccc(C(F)(F)F)c3)o2)C(=O)c2cccc3ccccc23)c2cc(OCCCO)ccc2N1C(=O)c1ccc2ccccc2n1 (stereo not given in full)	0.24	0.75 (inactive)	0.835 (inactive)	0.356 (inactive)	-0.039	-0.746 (inactive)	-0.0209	-0.029	-0.684	-0.132	0.765	-0.262	0.52	-1.29 (inactive)	0.0448	-0.684	-0.117	0.113	0.144	1.47
